20 compounds from ChEMBL document CHEMBL3988442, “University of Dundee, Small-Polar-MMV Screening Library” (2021) can be followed below.

The test deals with AMP-activated protein kinase, AMPK (Homo sapiens) (UniProt P54646+O43741+P54619+Q9UGJ0+Q9Y478+Q13131+Q9UGI9). The test can be described thus: AMP-dependent Kinase enzyme assay. An in vitro enzyme assay that detects ADP turnover that is directly proportional to AMPK activity. This uses naive AMPK that is activated during the assay with MK-8722. Details: scale not given: direction of the effect not stated beside the values. The conditions noted are these: 30 µM. Type of test: functional.
For `CC(C)Oc1cccc(F)c1C(C(=O)O)N1CCCC1` (stereo not given), the Percent Effect was found to be 8.59%.

Consider `COc1ccc(CCN(C)C(=O)c2cc(C(C)=O)c[nH]2)cc1OC`, for which the Percent Effect was -3.69%.

Turning to `Cn1nccc1-c1cncc(C2CCCN(S(C)(=O)=O)C2)n1` (stereo not given), the Percent Effect was determined as 22.7%.

Take `CCc1nc2n(n1)CC(NCc1nc3ccccc3nc1C)CC2` (stereo not given): the Percent Effect was -2.35%.

For `COc1coc(CN2CCCC3(CCC(=O)N(CC4CC4)C3)C2)cc1=O` (stereo not given), the Percent Effect turned out to be 8.74%.

Regarding `Cc1ccc(-c2noc(C3CCN3C(=O)c3cc[nH]n3)n2)s1` (stereo not given), the Percent Effect is 16%.

`CCc1csc(NC(=O)Nc2c(C)n[nH]c2C)n1`: the Percent Effect was -1.09%.

Take `CCCS(=O)(=O)N1CCN(CCCO)CC1`: the Percent Effect came to 89.9%.

Take `CC(=O)Nn1ccc2c(nnc3c(-c4ccccc4)cnn32)c1=O`: the Percent Effect stood at 12.7%.

Take `CC(C)CNC(=O)Nc1cccc(OCC#N)c1`: the Percent Effect was determined as 2%.

Take `Cc1cnn(C2CN(CCCOc3ccc(C#N)cc3)C2)c1`: the Percent Effect was -0.666%.

Take `COCCN(CCOC)C(=O)c1cnn(C)c1C`: the Percent Effect was -3.12%.

In the case of `O=C(CN1CCCC(c2ccn[nH]2)C1)N1CCCc2ccccc21` (stereo not given), the Percent Effect is -2.2%.

With `CCc1noc(C(C)N2CCN(Cc3noc(C4CC4)n3)CC2)n1` (stereo not given), the Percent Effect was 0.498%.

Regarding `CS(=O)(=O)CCCN1CCSCC1c1ccc(Cl)cc1` (stereo not given), the Percent Effect was -4.65%.

On to `OC(CNCCc1nnc2ccccn12)c1ccc2c(c1)OCO2` (stereo not given), for which the Percent Effect is 17.2%.

For the compound `CN(Cc1cc[nH]n1)C(=O)c1ccc2c(c1)nc(N1CC[C@H](O)C1)n2C`, the Percent Effect was found to be 19.9%.

Turning to `CSc1ncccc1C(=O)NC(C)c1cccc(N2CCOC2=O)c1` (stereo not given), the Percent Effect is -0.0368%.

For `CC(=O)NCC(=O)Nc1cc(C)n(-c2ccc(Cl)cc2Cl)n1`, the Percent Effect is 3.23%.

For `Cn1cccc1CN(C(=O)CC(CC(=O)O)c1cccs1)C1CC1` (stereo not given), the Percent Effect was -2.3%.
